{"source": "the OligoGym collection"}
{"molecular_target": "SLC50A1", "assay": "pooled miR-30 sensor sort-seq; sequence = guide strand", "settings": "shRNA"}
{"sequence": "TCTGACGTTGTCCACACTCCGG", "sensor-assay potency score (higher = more potent)": -1.36}
{"sequence": "ATATAGGGATCTCTGAGTCGAA", "sensor-assay potency score (higher = more potent)": -0.899}
{"sequence": "TTGGACACCATGATATAGGGAT", "sensor-assay potency score (higher = more potent)": 0.348}
{"sequence": "TGATTTAGTTTGAATCACCTTA", "sensor-assay potency score (higher = more potent)": 0.457}
{"sequence": "TTCCTGTCTTGCTCCTGGGGGT", "sensor-assay potency score (higher = more potent)": -0.7}
{"sequence": "TCTGAGTCGAAACCCATAGAGG", "sensor-assay potency score (higher = more potent)": -1.58}
{"sequence": "TCGCATGTGCCTGAGGTCCGAG", "sensor-assay potency score (higher = more potent)": -1.22}
{"sequence": "TTATCCTCAAAGTCATCTCTTG", "sensor-assay potency score (higher = more potent)": -0.683}
{"sequence": "TATAGGGATCTCTGAGTCGAAA", "sensor-assay potency score (higher = more potent)": -1.32}
{"sequence": "TTGATTTAGTTTGAATCACCTT", "sensor-assay potency score (higher = more potent)": -0.06}
{"sequence": "TAGTTTGAATCACCTTAGCCAA", "sensor-assay potency score (higher = more potent)": -1.16}
{"molecular_target": "SLC5A9", "assay": "pooled miR-30 sensor sort-seq; sequence = guide strand", "settings": "shRNA"}
{"sequence": "TAGTCCATTGTCTAAGAGCTTT", "sensor-assay potency score (higher = more potent)": -1.07}
{"sequence": "AGGAACACCACAAACACTCTGC", "sensor-assay potency score (higher = more potent)": -0.94}
{"sequence": "TTAGAGAGTAGGAAGAGGCAGA", "sensor-assay potency score (higher = more potent)": 0.115}
{"sequence": "TTGTTTAATCTGTCTACACTGA", "sensor-assay potency score (higher = more potent)": -0.279}
{"sequence": "TTAACAAGTCATGTCTCTCCAA", "sensor-assay potency score (higher = more potent)": -0.0979}
{"sequence": "TGGTCTGTGCACCAACACCAGG", "sensor-assay potency score (higher = more potent)": -1.88}
{"sequence": "TAACAAGTCATGTCTCTCCAAC", "sensor-assay potency score (higher = more potent)": -0.907}
{"sequence": "TTCTACTCTCAAGACACACATT", "sensor-assay potency score (higher = more potent)": -0.868}
{"sequence": "TTGTCTAAGAGCTTTCTGCCCA", "sensor-assay potency score (higher = more potent)": -0.317}
{"sequence": "TGTTGGAACATCCCACTCGGGC", "sensor-assay potency score (higher = more potent)": -1.24}
{"sequence": "TTCTTTGGCAGACATCAGGGTC", "sensor-assay potency score (higher = more potent)": -0.689}
{"sequence": "TAGGCGTGCAGACCAACTCTGG", "sensor-assay potency score (higher = more potent)": -1.48}
{"molecular_target": "SLC6A11", "assay": "pooled miR-30 sensor sort-seq; sequence = guide strand", "settings": "shRNA"}
{"sequence": "TTAACTGTCACCATCCGTGGGC", "sensor-assay potency score (higher = more potent)": 0.397}
{"sequence": "TTCAATGTTATCATAGAACCGG", "sensor-assay potency score (higher = more potent)": -0.488}
{"sequence": "TAGGAGAAAAAGATCTGCGTTC", "sensor-assay potency score (higher = more potent)": -0.00212}
{"sequence": "TACAAGTAGAACTTGATGCCCT", "sensor-assay potency score (higher = more potent)": 0.00476}
{"sequence": "TTCACTTGTGAACTGCCCCAGA", "sensor-assay potency score (higher = more potent)": -0.108}
{"sequence": "TTATCATAGAACCGGTTGCTTC", "sensor-assay potency score (higher = more potent)": -1.38}
{"sequence": "TCATTAACTGTCACCATCCGTG", "sensor-assay potency score (higher = more potent)": -0.565}
{"sequence": "ATAATTGTTATAACTTCCCAGA", "sensor-assay potency score (higher = more potent)": -0.808}
{"sequence": "TCAATGTTATCATAGAACCGGT", "sensor-assay potency score (higher = more potent)": -0.663}
{"sequence": "TTCTGCAGAGACACATGGCTGT", "sensor-assay potency score (higher = more potent)": 0.541}
{"sequence": "TAGGAGATAACAGACAAGGCTA", "sensor-assay potency score (higher = more potent)": 0.294}
{"sequence": "TAGAACTTGATGCCCTCTGAGG", "sensor-assay potency score (higher = more potent)": -1.22}
{"molecular_target": "SLC6A17", "assay": "pooled miR-30 sensor sort-seq; sequence = guide strand", "settings": "shRNA"}
{"sequence": "TACTGCAGCTTACTGTTCCAGG", "sensor-assay potency score (higher = more potent)": -0.506}
{"sequence": "ATATATAGTGCCACACACCGAT", "sensor-assay potency score (higher = more potent)": 0.0995}
{"sequence": "TACATCTCCATGTAGTCCTTTG", "sensor-assay potency score (higher = more potent)": -1.15}
{"sequence": "TTCTCGACCACACACTTCTCAT", "sensor-assay potency score (higher = more potent)": -1.03}
{"sequence": "TTCTTGGTTCCATAAATCCAGG", "sensor-assay potency score (higher = more potent)": -1.41}
